This note sets out measurements from PubChem BioAssay (NCI).

Common to all, as to assay: NCI-60 one-dose screen, 48 h (100 = growth as untreated, 0 = no growth, -100 = all killed)
Assay [1] deals with HCT-15 colon. To be noted: 10 µM.
Assay [2] deals with HT29 colon. To be noted: 10 µM.
Assay [3] deals with SNB-75 CNS. To be noted: 10 µM.
The test system of assay [4] is SNB-19 CNS. To be noted: 10 µM.
Assay [5] deals with U251 CNS. The conditions noted are these: 10 µM.
Assay [6] relates to PC-3 prostate. The conditions noted are these: 10 µM.
Assay [7] deals with SK-MEL-5 melanoma. To be noted: 10 µM.
The subject of assay [8] is UACC-62 melanoma. To be noted: 10 µM unless noted.
The test system of assay [9] is LOX IMVI melanoma. The conditions noted are these: 10 µM.
In assay [10] the test system is SK-MEL-28 melanoma. To be noted: 10 µM.

The panel holds about 83,000 compounds, 20% with a hit somewhere; the sample as a whole holds those more often.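 Negative percent growth values reflect cell death: -40 means 40% of the cells present at the start died, and -100 means all died.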 Unmarked numbers belong to inactive results. Active and inactive are the calls of the source. The calls were made as follows: active = growth percent below 10; inactive = the rest.

On to `Nc1ccc(CC(=O)O)c(N)c1`, for which the growth in [1] was 106%; in assay [2], 107%; in assay [3], 93.1%; in [4], 97%; in [5] it was 101%; in assay [6], 101%. For the same compound, the growth in [7] was 99.2%; in assay [8] it was 93.3%; in assay [9], 101%; in [10], 101%.

`C=CCOC(=O)C(=O)OCC=C`: the growth is 100% in [1]; 101% in assay [2]; 102% in assay [3]; 94.7% in [4]; 106% in assay [5]; 97% in [6]. For the same compound, the growth was 98.8% in assay [7], 102% in assay [8], 111% in assay [9] and 113% in [10].

For `CCn1c(=O)n(C)c2c(=O)n(C)c(=O)n(C)c21`, the growth in [1] was 106%; in [2], 101%; in assay [3], 97.1%; in assay [4] it was 102%; in [5], 99.3%; in assay [6] it was 97.4%. For the same compound, the growth in assay [7] was 103%; in assay [8], 107%; in assay [9], 96.4%; in assay [10], 118%.

Take `CC(=O)c1ccc(C(C)(C)C)cc1`: the growth in assay [1] is 101%; in assay [2], 96.7%; in assay [3], 97.7%; in assay [4], 95.6%; in assay [5], 99.6%; in assay [6], 91.2%. The growth in assay [7] is 101%; in assay [8] it was 91.1%; in assay [9], 98.5%; in [10] it was 120%.

On to `CCOC(=O)CCCC(=O)OCC`, for which the growth is 104% in [1]; 110% in assay [2]; 87.8% in assay [3]; 106% in assay [4]; 99.9% in assay [5]; 100% in assay [6]. In addition, the growth is 106% in assay [7], 102% in assay [8], 98.9% in [9] and 109% in [10].

Regarding `Cc1nc2ccccc2c2nnc(SCC(=O)N(Cc3ccccc3)c3ccccc3)n12`, the growth in assay [1] was 90.4%; in [2], 96.1%; in [3] it was 90.4%; in [4], 102%; in [5], 98%; in [6] it was 84.1%. In addition, the growth in [7] was 45.1%; in [8], 84.7%; in assay [9], 91.6%; in [10], 109%.

On to `CCOC(=O)c1cc2cccc(OC)c2oc1=O`, for which the growth was 97.3% in [1]; 113% in assay [2]; 99.5% in [3]; 105% in [4]; 105% in [5]; 106% in [6]. In addition, the growth in [7] is 105%; in assay [8] it was 89.8%; in [9], 104%; in assay [10], 116%.

For `NC(CSC(c1ccccc1)(c1ccccc1)c1ccccc1)C(=O)O` (stereo not given), the growth in [1] is 34.3%; in assay [2] it was 14%; in assay [3], 64.9%; in assay [4], 49.8%; in assay [5] it was 14.1%; in assay [6] it was 19.7%. Besides, the growth in [7] is 26.3%; in assay [8], 48%; in assay [9] it was 38.2%; in assay [10], 57.9%.

In the case of `C[N+](C)=c1ccc2nc3c(cc(Nc4ccccc4)c4ccccc43)oc-2c1`, the growth in [1] is 56.7%; in assay [2], 52.2%; in assay [3], 86.7%; in assay [4] it was 57.2%; in [5], 23.4%; in [6], 47.3%. Besides, the growth was 46.3% in assay [7], 44.8% in [8], 30.4% in [9] and 23.5% in assay [10].

In the case of `CC1(C)N=C(N)N=C(N)N1c1cccc(Br)c1`, the growth was 32.4% in assay [1]; 28.4% in assay [2]; 58.6% in assay [3]; 44.9% in assay [4]; 32.9% in assay [5]; 38.5% in assay [6]. Besides, the growth was 26.7% in assay [7], 30.2% in [8], 20.2% in assay [9] and 72.5% in [10].

For the compound `N#CCCN(CCCN1CCOCC1)CN1C(=O)c2ccccc2C1=O`, the growth in [1] is 104%; in assay [2], 107%; in assay [3], 87.7%; in assay [4], 110%; in [5] it was 100%; in assay [6] it was 105%. In addition, the growth in assay [7] is 96.8%; in assay [8] it was 107%; in assay [9], 101%; in assay [10], 101%.

As to `C[N+](C)(C)C(=O)c1ccccc1`, the growth in assay [1] is 101%; in assay [2] it was 104%; in assay [3], 94.8%; in assay [4], 102%; in assay [5], 107%; in assay [6] it was 102%. For the same compound, the growth in assay [7] is 105%; in assay [8], 94%; in [9] it was 99.9%; in [10] it was 116%.

Consider `Cc1cc(C(O)(c2ccc(Nc3ccccc3)cc2)c2ccc(Nc3ccc(S(=O)(=O)O)cc3)cc2)ccc1N` (stereo not given), for which the growth in assay [1] is -54% (active); in assay [2], -78.4% (active); in assay [3], 16.8%; in assay [4] it was 19.7%; in assay [5], -59.4% (active); in assay [6] it was 12.1%. Besides, the growth in assay [7] is -90.4% (active); in assay [8], -22.7% (active); in assay [9], -65.9% (active); in assay [10], -86.9% (active).

In the case of `CCOC(=O)Nc1cc2c(c(N)n1)N=C(c1ccccc1)CO2`, the growth in [1] was 6.55% (active); in assay [2], 12.2%; in assay [3], 33.5%; in assay [4], 37.3%; in [5], 21.8%; in [6] it was 29.9%. For the same compound, the growth is 10.2% in [7], 34.9% in [8], 28.5% in [9] and 47.6% in assay [10].

For the compound `NC(=S)N/N=C/c1ccc(N)cc1`, the growth in assay [1] was 102%; in assay [2], 107%; in [3] it was 96.1%; in assay [4] it was 104%; in assay [5] it was 96.6%; in [6], 82.2%. Also, the growth in assay [7] is 99.8%; in [8], 95.8%; in [9] it was 91.5%; in assay [10] it was 112%.
